USP17 block – inhibitors of human USP17 deubiquitinase. inhibition, % at 50 µM. purified USP17, Ub-rhodamine cleavage fluorescence, 3 h. AID 1645855, 2021. 47,000 tested, 6.5% active. Ubiquitin carboxyl-terminal hydrolase 17-like protein 5 (Homo sapiens), A8MUK1
Target sequence (A8MUK1 whole entry, looked up): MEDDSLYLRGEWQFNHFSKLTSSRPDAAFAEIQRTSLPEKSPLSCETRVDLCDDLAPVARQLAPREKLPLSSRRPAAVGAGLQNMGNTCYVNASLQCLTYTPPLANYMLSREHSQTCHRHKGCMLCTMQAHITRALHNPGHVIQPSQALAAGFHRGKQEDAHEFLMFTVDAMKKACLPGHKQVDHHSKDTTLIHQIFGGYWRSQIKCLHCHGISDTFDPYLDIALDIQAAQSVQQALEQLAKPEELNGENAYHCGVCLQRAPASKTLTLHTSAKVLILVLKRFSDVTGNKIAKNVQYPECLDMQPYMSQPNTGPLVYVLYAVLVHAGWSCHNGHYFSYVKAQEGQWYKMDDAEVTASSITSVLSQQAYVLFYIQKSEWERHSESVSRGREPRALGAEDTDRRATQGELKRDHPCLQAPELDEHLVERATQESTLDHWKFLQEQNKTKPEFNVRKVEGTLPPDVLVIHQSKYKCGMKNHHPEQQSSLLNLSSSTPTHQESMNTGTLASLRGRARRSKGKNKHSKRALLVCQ
USP30 block – inhibitors of human USP30 deubiquitinase; Ubiquitin carboxyl-terminal hydrolase 30 (Homo sapiens), Q70CQ3; purified USP30, Ub-rhodamine cleavage fluorescence; inhibition, % at 25 µM; 47,000 tested, 5.3% active; AID 1645860, 2021
USP8 inh – inhibitors of human USP8 deubiquitinase | purified USP8, Ub-rhodamine cleavage fluorescence, 30 min | inhibition, % at 20 µM | Ubiquitin carboxyl-terminal hydrolase 8 (Homo sapiens), P40818 | 47,000 tested, 4.2% active
The depositor's hits bear a star. Rows were chosen to be rich in hits. Some 12% of all compounds tested hit in one or more screens of this group. Rule as the data show it: active = inhibition above about 30%; inactive = the rest.

`O=C(Cn1c(=O)n(Cc2ccc3c(c2)OCO3)c(=O)c2ccccc21)Nc1ccc2c(c1)OCCO2` gave USP17 block 0, USP30 block -5 and USP8 inh -2.
For CC(C)NC(=O)C1(Cc2ccc(-c3ccncc3)cc2)CCN(C(=O)c2ccncc2)CC1 the results were USP17 block 6, USP30 block 14 and USP8 inh 5.
Screening O=C1CN(C(=O)COC(=O)Cc2ccc(Br)cc2)c2ccccc2N1 returned USP17 block 0, USP30 block -14 and USP8 inh 3.
Screening Cn1c(=O)c2cc(C(=O)Nc3ccc(Cl)c4cccnc34)cnc2n(C)c1=O returned USP17 block -16, USP30 block -58 and USP8 inh -41.
`O=C(C1CC1)N1CCCC(c2nc(N3CCOCC3)ncc2-c2cccnc2)C1` (configuration not stated) gave USP17 block 2, USP30 block 9 and USP8 inh 3.
For O=C(Nc1ncc2c(n1)CC(c1ccc(Cl)cc1)CC2=O)c1ccco1 (configuration not stated) the results were USP17 block 15, USP30 block -1 and USP8 inh 14.
For CCS(=O)(=O)N1Cc2ccccc2CC1C(=O)N=c1sc2ccccc2n1C (configuration not stated) the results were USP17 block 0, USP30 block -101 and USP8 inh -7.
For CN1CCN(C(c2cccnc2)c2oc3ccccc3c2NC(=O)c2ccccc2)CC1 (configuration not stated) the results were USP17 block -4, USP30 block 2 and USP8 inh -3.
COc1ccc(NCC(=O)N2CCC(Cc3ccccc3)CC2)c(OC)c1 was read as USP17 block 1, USP30 block 4 and USP8 inh 2.
Screening O=C(NCCc1ccccc1)[C@H]1C=CCN1C(=O)c1ccc(F)cc1F returned USP17 block 3, USP30 block 7 and USP8 inh 2.
Screening COc1ccc(-c2cc(C3(O)CCCCC3)on2)cc1 returned USP17 block -3, USP30 block 9 and USP8 inh 6.
For N#Cc1ccc(OCC(=O)Nc2ccccc2Oc2ccccc2)cc1 the results were USP17 block 11, USP30 block -10 and USP8 inh 6.
`O=C1COc2ccc(C(=O)COC(=O)c3ccc4ccccc4n3)cc2N1` gave USP17 block 44*, USP30 block -195 and USP8 inh 20.
For COc1cccc2[nH]c(C(=O)NCC(=O)Nc3ccc4c(c3)OCO4)cc12 the results were USP17 block 40*, USP30 block -4 and USP8 inh 1.
Screening COc1ccc(CSc2nnc(-c3ccccn3)n2-c2ccc(OC)cc2)cc1 returned USP17 block 6, USP30 block 38* and USP8 inh 8.
`COc1ccc(C)cc1NC(=O)CN1C[C@]2(NC(C)=O)CN(C)CC[C@@H]2[C@H]1c1ccccc1` gave USP17 block -15, USP30 block -38 and USP8 inh -10.
Cc1cc(-c2cnc(N3CCCCC3)nc2C2CCN(c3ncccn3)CC2)on1 was read as USP17 block 5, USP30 block -1 and USP8 inh 10.
Screening Fc1ccc(N/C=C/c2ncc(C(F)(F)F)cc2Cl)cc1 returned USP17 block 20, USP30 block -79 and USP8 inh 72*.
For O=C(COc1cccc(F)c1)NC(Cc1ccccc1)c1nc2ccccc2[nH]1 (configuration not stated) the results were USP17 block 46*, USP30 block 11 and USP8 inh 73*.
`COc1ccccc1CNC(=O)CCCCn1c(=O)c2ccccc2n(Cc2ccc(C)cc2)c1=O` gave USP17 block 38*, USP30 block 28 and USP8 inh 29.
Screening COc1cc(C(C)=O)ccc1OCC(=O)Nc1ccccc1Oc1ccccc1 returned USP17 block 15, USP30 block 7 and USP8 inh 5.
CNc1nccnc1C1CN(C(=O)c2snnc2C(C)C)CCO1 (configuration not stated) was read as USP17 block 4, USP30 block 7 and USP8 inh 13.
For Cc1ccc(NC2=NC(c3ccco3)n3c(nc(C)cc3=O)N2)c(C)c1 (configuration not stated) the results were USP17 block 40*, USP30 block 62* and USP8 inh -8.
`O=C(COc1ccccc1-c1nnc(-c2ccccc2)o1)NCCc1ccco1` gave USP17 block 35*, USP30 block -38 and USP8 inh 86*.
Cc1ccc(N(Cc2nc3nc(C)cc(=O)n3[nH]2)S(=O)(=O)c2ccccc2)cc1 was read as USP17 block 11, USP30 block 24 and USP8 inh 16.
For COc1cc2ncc(S(=O)(=O)c3ccccc3)c(NCc3ccc(C)cc3)c2cc1OC the results were USP17 block -10, USP30 block -6 and USP8 inh -13.
CC(=O)c1sc(NC(=O)c2cccc(S(=O)(=O)Nc3ccccc3F)c2)nc1-c1ccccc1 was read as USP17 block 32*, USP30 block 27 and USP8 inh 17.
`O=C(CN1CCN(CCCc2c[nH]c3ccc(F)cc23)CC1)N(c1ccccc1)C1CCCCC1` gave USP17 block -13, USP30 block 16 and USP8 inh -120.
Screening O=C(NCc1ccccc1)Nc1cccc2ccccc12 returned USP17 block 84*, USP30 block -5 and USP8 inh 95*.
COc1ccccc1[C@]1(C(=O)N2CCOCC2)C[C@H]1COc1ccccc1 was read as USP17 block 1, USP30 block 18 and USP8 inh 1.
`O=C(Nc1ccccc1F)c1ccc(C(=O)c2ccccc2)cc1` gave USP17 block 35*, USP30 block 13 and USP8 inh -45.
`CCCOc1ccc(C2CN3C(=O)CN(C4CC4)C(=O)[C@]3(C)c3[nH]c4ccccc4c32)cc1OC` (some centres not stated) gave USP17 block 21, USP30 block 11 and USP8 inh 16.
CSc1cccc(NC2c3ccccc3C(=O)N2c2cccnc2)c1 (configuration not stated) was read as USP17 block 1, USP30 block 17 and USP8 inh -10.
`COc1ccc2ncc(S(=O)(=O)c3ccccc3)c(N3CCCC3)c2c1` gave USP17 block 1, USP30 block -5 and USP8 inh 9.

Screening results deposited in PubChem BioAssay by Buhrlage Lab, Dana-Farber Cancer Institute and Novartis Institutes for BioMedical Research (Cambridge, Mass).
